In PubChem BioAssay:
Unmarked numbers belong to inactive results. The list shows a part of the results. Active and inactive are the calls of the source. Rule as the data show it, unless noted: active = inhibition above about 11%; inactive = the rest.

Tests used:
[1] = molecular target: Serine protease HTRA1 (Homo sapiens) (UniProt Q92743); assay: confirming inhibition of human HTRA1 – biochemical, fluorescence polarization, confirmation (AID 540248;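 active = mean inhibition over three repeats above a set limit taken from the earlier primary screen, cut at about 37% in these data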;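 also: 0% = HTRA1 with DMSO and 100% = wells lacking HTRA1; inhibitors block probe binding so polarization drops and inhibition rises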); conditions: recombinant HTRA1, FP-rhodamine activity-based probe, at 5.96 µM, active compounds read high
[2] = molecular target: Photoreceptor-specific nuclear receptor (Homo sapiens) (UniProt Q9Y5X4); assay: retest of NR2E3-NCOR disrupting agonists – cell-based, luminescence, CHO-S two-hybrid, confirmation (AID 624378;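 active = average inhibition above a cutoff equal to the mean inhibition of all tested compounds plus one SD, cut at about 70% in these data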;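 also: 0% = DMSO in NR2E3 cells and 100% = DMSO in cells lacking NR2E3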); conditions: CHO-S mammalian two-hybrid NR2E3-NCOR, luciferase luminescence; at 3.98 µM; active compounds read high
Sequence of Photoreceptor-specific nuclear receptor (Homo sapiens) (Q9Y5X4 whole entry, looked up, the tested form may be a part): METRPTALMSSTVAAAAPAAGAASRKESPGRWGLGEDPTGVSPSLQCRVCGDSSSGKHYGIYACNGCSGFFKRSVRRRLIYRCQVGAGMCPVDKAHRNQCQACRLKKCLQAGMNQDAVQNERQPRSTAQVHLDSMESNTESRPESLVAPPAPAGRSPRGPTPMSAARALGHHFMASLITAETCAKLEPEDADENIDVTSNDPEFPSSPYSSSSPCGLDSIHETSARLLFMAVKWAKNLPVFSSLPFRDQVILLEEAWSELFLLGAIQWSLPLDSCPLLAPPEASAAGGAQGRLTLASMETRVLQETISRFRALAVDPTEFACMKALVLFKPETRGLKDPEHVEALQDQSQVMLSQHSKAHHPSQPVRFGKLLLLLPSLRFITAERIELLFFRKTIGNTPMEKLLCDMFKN

[3] = nonselective effects on VP16 transactivation – cell-based, luminescence, CHO-S, high throughput, counter-screen for NR2E3 agonist project, confirmation (AID 624379;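 active = mean inhibition above a cutoff equal to the average over all tested compounds plus one standard deviation, cut at about 70% in these data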;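 also: luciferase from a UAS reporter driven by GAL4-VP16 transactivation; 0% = DMSO with VP16-transfected cells and 100% = DMSO with cells lacking VP16; higher means less reporter light so more repression of VP16 activity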); conditions: CHO-S GAL4-VP16 luciferase reporter, at 3.98 µM, active compounds read high
[4] = molecular target: Toll-like receptor 9 (Homo sapiens) (UniProt Q9NR96); assay: disruptors of TLR9 binding to MyD88 – cell-based, CHO, BLA complementation, fluorescence, triplicate, confirmation (AID 540250;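 active = mean inhibition across three repeats above about 21% taken from the earlier screen, limit read from the data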;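 also: blue over green emission ratio reports constitutive TLR9 MyD88 association via BLA complementation; 0% = DMSO vehicle wells and 100% = clavulanate BLA inhibitor wells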); conditions: CCF4 FRET ratio, at 4.98 µM, active compounds read high
Sequence of Toll-like receptor 9 (Homo sapiens) (Q9NR96 whole entry, looked up): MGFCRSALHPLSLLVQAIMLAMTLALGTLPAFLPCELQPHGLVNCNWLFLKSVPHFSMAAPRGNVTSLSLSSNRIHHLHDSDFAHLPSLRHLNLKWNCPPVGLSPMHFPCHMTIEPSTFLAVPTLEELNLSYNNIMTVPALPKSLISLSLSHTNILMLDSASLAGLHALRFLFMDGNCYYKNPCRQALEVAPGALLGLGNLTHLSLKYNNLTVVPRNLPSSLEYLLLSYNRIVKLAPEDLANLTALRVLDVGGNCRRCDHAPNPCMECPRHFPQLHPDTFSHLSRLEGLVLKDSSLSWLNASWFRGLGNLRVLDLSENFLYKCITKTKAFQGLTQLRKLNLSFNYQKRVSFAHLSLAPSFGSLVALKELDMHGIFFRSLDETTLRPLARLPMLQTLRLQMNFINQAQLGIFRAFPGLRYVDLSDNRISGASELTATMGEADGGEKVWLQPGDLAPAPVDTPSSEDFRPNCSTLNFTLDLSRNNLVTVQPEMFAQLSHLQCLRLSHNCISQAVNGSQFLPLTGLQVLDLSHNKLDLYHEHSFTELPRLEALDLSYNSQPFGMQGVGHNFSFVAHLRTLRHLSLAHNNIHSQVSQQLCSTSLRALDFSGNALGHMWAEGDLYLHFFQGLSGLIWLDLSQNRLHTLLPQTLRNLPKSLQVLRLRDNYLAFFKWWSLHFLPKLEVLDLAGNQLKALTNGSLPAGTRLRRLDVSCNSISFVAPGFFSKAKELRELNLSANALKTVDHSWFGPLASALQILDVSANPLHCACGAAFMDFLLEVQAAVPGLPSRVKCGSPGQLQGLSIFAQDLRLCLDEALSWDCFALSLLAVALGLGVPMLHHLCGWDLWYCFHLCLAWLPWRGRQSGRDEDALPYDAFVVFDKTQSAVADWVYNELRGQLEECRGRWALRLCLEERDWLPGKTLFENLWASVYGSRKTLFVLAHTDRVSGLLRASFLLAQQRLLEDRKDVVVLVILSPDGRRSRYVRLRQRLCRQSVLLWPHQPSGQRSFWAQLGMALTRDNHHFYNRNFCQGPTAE

[5] = BLA reporter readout interference – cell-based, fluorescence, artefact control for TLR9-MyD88 binding inhibitor project (AID 540251;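 active = mean inhibition above a 50% cutoff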;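 also: counterscreen of TLR9-MyD88 hits on CMV-driven BLA in CHO-K1 cells; 0% = DMSO alone and 100% = clavulanate blocking BLA; higher means less blue over green ratio so more BLA blockade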); conditions: CHO-BLA cells, CCF4 FRET ratio, at 4.98 µM, active compounds read high
[6] = CHO cell viability loss – luminescence, single concentration, cytotoxicity control for TLR9-MyD88 binding inhibitor project (AID 588336); conditions: TLR9-MyD88 CHO cells cytotoxicity, at 4.98 µM, active compounds read high
[7] = molecular target: Receptor-interacting serine/threonine-protein kinase 2 (Homo sapiens) (UniProt O43353); assay: inhibitors of RIPK2 association with NOD2 – fluorescence, CHO cells, BLA complementation, triplicate, confirmation (AID 624370;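 active = mean inhibition across replicates above a set limit taken from the earlier primary screen, cut at about 21% in these data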;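 also: 0% = DMSO-only wells and the high end = clavulanate BLA-blocked wells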); conditions: CCF4 FRET, at 4.98 µM, active compounds read high
Sequence of Receptor-interacting serine/threonine-protein kinase 2 (Homo sapiens) (O43353 whole entry, looked up): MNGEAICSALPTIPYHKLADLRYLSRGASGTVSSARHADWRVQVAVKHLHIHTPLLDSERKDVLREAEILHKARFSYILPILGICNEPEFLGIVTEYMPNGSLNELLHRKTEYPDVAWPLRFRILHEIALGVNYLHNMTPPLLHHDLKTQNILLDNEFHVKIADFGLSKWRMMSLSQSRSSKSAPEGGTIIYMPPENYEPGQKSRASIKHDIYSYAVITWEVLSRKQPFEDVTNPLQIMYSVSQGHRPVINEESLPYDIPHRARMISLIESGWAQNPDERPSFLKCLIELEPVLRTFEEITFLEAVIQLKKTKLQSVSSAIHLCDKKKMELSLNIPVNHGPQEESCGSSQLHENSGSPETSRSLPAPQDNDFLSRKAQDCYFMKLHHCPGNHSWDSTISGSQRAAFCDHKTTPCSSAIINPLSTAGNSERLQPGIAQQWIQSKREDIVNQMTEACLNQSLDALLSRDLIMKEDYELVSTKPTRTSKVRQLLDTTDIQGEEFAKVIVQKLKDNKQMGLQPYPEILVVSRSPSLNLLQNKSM

[8] = BLA reporter readout interference – cell-based, CHO-K1 CMV-bla, CCF4 FRET, fluorescence, artefact control for NOD2-RIPK2 interaction inhibitor project, confirmation (AID 624371;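 active = mean inhibition above the low-control mean inhibition plus three low-control SD, cut at about 11% in these data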;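 also: 0% = DMSO only wells and 100% = clavulanate high control wells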); conditions: CCF4 FRET ratio, counterscreen, at 4.98 µM, active compounds read high
[9] = tested on: transactivating tegument protein VP16 (Human herpesvirus 1); assay: compounds suppressing VP16-driven luciferase signal – cell-based, luminescence, single concentration, counter-screen for SRC2 inhibitor project (AID 652007; in the data active = inhibition above about 36%); conditions: cell-based VP16 transactivation luciferase reporter, at 8.9 µM, active compounds read high
[10] = molecular target: Nuclear receptor coactivator 2 (Homo sapiens) (UniProt Q15596); assay: inhibition of GAL4-SRC2 driven luciferase expression – cell-based, luminescence, HEK293, triplicate, confirmation (AID 652008;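 active = mean inhibition above 46.5%, the solvent-only control mean plus 3 SD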;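 also: 0% = DMSO-treated cells and 100% = Gossypol at 36 µM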); conditions: HEK293 GAL4-SRC2 luciferase reporter, at 8.9 µM, active compounds read high
Sequence of Nuclear receptor coactivator 2 (Homo sapiens) (Q15596 whole entry, looked up, the tested form may be a part): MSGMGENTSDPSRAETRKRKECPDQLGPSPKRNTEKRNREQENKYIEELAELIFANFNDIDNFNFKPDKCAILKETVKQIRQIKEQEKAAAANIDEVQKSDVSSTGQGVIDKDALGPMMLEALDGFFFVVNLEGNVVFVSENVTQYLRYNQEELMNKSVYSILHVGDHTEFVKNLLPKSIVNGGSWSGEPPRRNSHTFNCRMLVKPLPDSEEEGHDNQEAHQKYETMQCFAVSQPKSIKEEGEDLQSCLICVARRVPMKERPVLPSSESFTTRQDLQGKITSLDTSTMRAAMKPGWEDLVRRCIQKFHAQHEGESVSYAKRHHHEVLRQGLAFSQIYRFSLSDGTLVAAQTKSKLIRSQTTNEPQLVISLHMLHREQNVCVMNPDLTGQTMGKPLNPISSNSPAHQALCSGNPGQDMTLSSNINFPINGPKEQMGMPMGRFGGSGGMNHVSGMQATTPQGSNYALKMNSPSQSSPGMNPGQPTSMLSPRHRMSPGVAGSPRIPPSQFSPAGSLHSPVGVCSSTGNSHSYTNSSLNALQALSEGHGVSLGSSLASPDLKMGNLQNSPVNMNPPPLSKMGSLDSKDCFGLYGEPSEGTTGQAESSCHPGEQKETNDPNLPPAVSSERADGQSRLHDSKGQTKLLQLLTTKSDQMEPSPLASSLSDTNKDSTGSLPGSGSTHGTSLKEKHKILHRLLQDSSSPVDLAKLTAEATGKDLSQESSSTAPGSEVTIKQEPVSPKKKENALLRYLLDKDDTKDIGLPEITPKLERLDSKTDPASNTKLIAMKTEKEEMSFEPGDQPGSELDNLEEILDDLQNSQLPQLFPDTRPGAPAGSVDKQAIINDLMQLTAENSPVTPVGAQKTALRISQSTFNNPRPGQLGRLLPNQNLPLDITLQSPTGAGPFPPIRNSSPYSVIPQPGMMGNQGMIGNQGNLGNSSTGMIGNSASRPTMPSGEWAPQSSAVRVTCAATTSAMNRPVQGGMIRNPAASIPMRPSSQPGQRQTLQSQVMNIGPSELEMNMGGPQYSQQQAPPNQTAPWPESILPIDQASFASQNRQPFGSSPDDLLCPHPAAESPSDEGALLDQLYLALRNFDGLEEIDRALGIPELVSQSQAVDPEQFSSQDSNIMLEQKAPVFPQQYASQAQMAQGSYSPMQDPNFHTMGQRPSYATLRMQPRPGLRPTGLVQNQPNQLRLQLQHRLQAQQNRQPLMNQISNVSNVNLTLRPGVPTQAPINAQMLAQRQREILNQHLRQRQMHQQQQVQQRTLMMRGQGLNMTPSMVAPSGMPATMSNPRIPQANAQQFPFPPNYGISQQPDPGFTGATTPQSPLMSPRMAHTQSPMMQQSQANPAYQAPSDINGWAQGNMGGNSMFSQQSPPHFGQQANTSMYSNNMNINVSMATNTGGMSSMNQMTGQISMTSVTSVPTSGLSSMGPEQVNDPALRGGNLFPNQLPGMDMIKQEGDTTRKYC

[11] = molecular target: Galanin receptor type 2 (Homo sapiens) (UniProt O43603); assay: blockers of human galanin receptor 2 – cell-based, confirmation (AID 866; in the data active = inhibition above about 27%;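 also: cells stimulated with galanin at about its EC80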); conditions: GALR2-expressing cells, antagonist mode, at 4 µM, active compounds read high
Sequence of Galanin receptor type 2 (Homo sapiens) (O43603 whole entry, looked up): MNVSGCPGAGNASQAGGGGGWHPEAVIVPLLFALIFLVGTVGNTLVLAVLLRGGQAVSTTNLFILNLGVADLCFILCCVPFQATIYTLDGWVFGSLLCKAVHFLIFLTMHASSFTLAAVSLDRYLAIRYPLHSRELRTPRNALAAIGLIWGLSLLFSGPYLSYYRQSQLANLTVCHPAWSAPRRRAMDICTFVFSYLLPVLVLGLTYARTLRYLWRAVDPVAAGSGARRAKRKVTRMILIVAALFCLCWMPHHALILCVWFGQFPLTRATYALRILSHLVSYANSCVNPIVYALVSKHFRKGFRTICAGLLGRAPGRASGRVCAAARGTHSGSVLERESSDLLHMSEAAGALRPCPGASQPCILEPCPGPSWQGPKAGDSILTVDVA

[12] = nonspecific BLA reporter inhibition – CHO NFAT-bla cells, FRET readout, counter-screen for GALR2 antagonist project, confirmation (AID 867;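 active = inhibition above the mean inhibition across tested compounds plus 3 SD, cut at about 27% in these data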;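 also: 0% = 500 nM thapsigargin stimulated wells and 100% = unstimulated BSA only wells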); conditions: beta-lactamase FRET, thapsigargin-stimulated, at 4.2 µM, active compounds read high
[13] = molecular target: (Lyso)-N-acylphosphatidylethanolamine lipase (Mus musculus) (UniProt Q8VD66); assay: mouse ABHD4 hydrolase blockers, triplicate – biochemical, fluorescence polarization, confirmation (AID 720658;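 active = mean inhibition across replicates above the hit cutoff set in the primary screen, cut at about 30% in these data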;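 also: 0% = wild-type ABHD4 with DMSO and 100% = catalytically dead S159A mutant with DMSO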); conditions: purified mABHD4, FP-Rh probe fluorescence polarization; at 8.92 µM; active compounds read high
Sequence of (Lyso)-N-acylphosphatidylethanolamine lipase (Mus musculus) (Q8VD66 whole entry, looked up): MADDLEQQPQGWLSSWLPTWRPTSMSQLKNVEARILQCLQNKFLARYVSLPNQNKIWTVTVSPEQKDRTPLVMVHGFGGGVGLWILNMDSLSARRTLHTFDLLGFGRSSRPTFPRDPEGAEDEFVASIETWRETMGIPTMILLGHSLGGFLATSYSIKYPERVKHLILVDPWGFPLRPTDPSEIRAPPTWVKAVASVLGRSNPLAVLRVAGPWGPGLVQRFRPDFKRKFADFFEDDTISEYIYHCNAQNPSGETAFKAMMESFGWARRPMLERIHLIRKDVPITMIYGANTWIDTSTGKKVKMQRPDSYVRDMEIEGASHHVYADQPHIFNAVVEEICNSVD

COc1cnc(-c2ccccn2)nc1Oc1ccc(C(C)(C)C)cc1
inhibition [1]: 53.5% (active)
inhibition [2]: 28.4%
inhibition [3]: 13.6%

O=C1C(Cl)=C(Oc2ccccc2)C(=O)c2ccccc21
inhibition [4]: 79% (active)
inhibition [5]: 17.5%
inhibition [6]: 96.2% (active)

Cc1cccc(NC(=O)c2nc(S(=O)(=O)Cc3ccccc3)ncc2Cl)c1
inhibition [4]: 46.4% (active)
inhibition [5]: 43.2%
inhibition [6]: 97% (active)
inhibition [7]: 78.4% (active)
inhibition [8]: 43.9% (active)
inhibition [9]: 38.7% (active)
inhibition [10]: 44.1%

COC(=O)Cc1cc(=O)oc2c(C)c(O)ccc12
inhibition [11]: 7.7%
inhibition [12]: 16.5%
inhibition [4]: 13.3%
inhibition [5]: 16.3%
inhibition [6]: -0.43%
inhibition [7]: 23.8% (active)
inhibition [8]: 28.6% (active)

CC[C@@H]1Cc2cc(O)ccc2C2=C1c1ccc(O)cc1C[C@H]2CC
inhibition [1]: 47% (active)
inhibition [13]: 31% (active)

CC1(C)CC(=O)C(C2c3ccccc3S(=O)(=O)c3ccccc32)C(=O)C1
inhibition [4]: -5.15%
inhibition [5]: -0.53%
inhibition [6]: 2.02%

CCOc1ccc(C2=CC(c3ccccc3)n3ncnc3N2)cc1 (centres undefined)
inhibition [4]: -2.09%
inhibition [5]: -1.41%
inhibition [6]: -1.28%

Cc1cc(-c2csc(N)n2)c(C)n1Cc1ccccc1
inhibition [1]: 30.6%

O=C(CCN1C(=O)c2ccccc2C1=O)NNC(=O)c1ccc(Cl)cc1Cl
inhibition [4]: -3.93%
inhibition [5]: -2.36%
inhibition [6]: 1.44%

COc1ccccc1CSc1ncc(-c2ccc([N+](=O)[O-])cc2)[nH]1
inhibition [4]: 5.87%
inhibition [5]: 9.21%
inhibition [6]: 2.09%
inhibition [7]: 28.2% (active)
inhibition [8]: 21.9% (active)

C[N+](C)(C)CCNC(=O)c1cc[n+](Cc2ccccc2)c(/C=N/O)c1
inhibition [4]: 7.66%
inhibition [5]: 6.76%
inhibition [6]: -0.18%

CCOC(=O)C1Nc2ccc(C(F)(F)F)cc2C2C=CCC12 (centres undefined)
inhibition [1]: 30.3%
inhibition [13]: 24.3%

O=Nc1c(O)cc(O)c2ccccc12
inhibition [1]: 10.1%
inhibition [13]: 11.7%

COc1ccc(-c2cc(C(F)(F)F)nc(S(C)(=O)=O)n2)cc1OC
inhibition [4]: 28.8% (active)
inhibition [5]: 5.84%
inhibition [6]: 85.2% (active)
inhibition [7]: 42.1% (active)
inhibition [8]: 14.4% (active)
